Reference: PubChem BioAssay (Tox21)
Inconclusive results are not listed. Active and inactive are the calls of the source. Unless noted, calls follow the shape of the dose curve; as a rule, active = well fitted curve in the direction sought with a large enough effect in the repeat runs; inconclusive = weak or mixed curves; inactive = no such curve, though single readings can be large; an effect the other way counts as inactive or inconclusive.

Tests used:
[1] = qHTS assay for small molecule agonists of the p53 signaling pathway (AID 651631; calls by dose curve; also: nearly all actives have a fitted effect of over 15% in size)
Method in brief: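 HCT-116 p53RE-bla reporter line, 16 h compound treatment at 37 °C, then fluorescence after 2 h with B/G FRET substrate.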

[2] = qHTS assay for small molecules that induce genotoxicity in human embryonic kidney cells expressing luciferase-tagged ATAD5 (AID 651632); also: nearly all actives have a fitted effect of over 15% in size
Method in brief: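 Test compounds were delivered by pin tool onto HEK293T reporter cells (2,000/well) expressing ATAD5 fused to luciferase. After 16 hr at 37C, 5% CO2, Amplite was added for 30 min at room temperature and luminescence was measured.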

[3] = qHTS assay for small molecule agonists of the p53 signaling pathway - cell viability (AID 651633; calls by dose curve;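 also: p53RE-bla HCT reporter cells with a stable beta-lactamase p53 reporter; nearly all actives have a fitted effect of over 30% in size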)
Method in brief: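 p53RE-bla cells, seeded at 4,000 per well and rested 5 h at 37 C/5% CO2, received compounds in DMSO for 16 h at 37 C. CellTiter-Glo was then added, and luminescence was read after 30 min at room temperature to gauge cytotoxicity.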

[4] = qHTS assay for small molecules that induce genotoxicity in human embryonic kidney cells expressing luciferase-tagged ATAD5 - cell viability (AID 651634; calls by dose curve; also: nearly all actives have a fitted effect of over 25% in size)
Method in brief: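 Quantitative high-throughput format. HEK293T cells expressing ATAD5 fused to luciferase were plated at 2,000 cells/well and treated 15.5 hr with compound versus DMSO. Viability was determined by fluorescent live-cell protease substrate, 30 min at 37C.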

[5] = qHTS assay for small molecule disruptors of the mitochondrial membrane potential - cell viability (AID 720634; calls by dose curve;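 also: human HepG2 liver cancer cells; nearly all actives have a fitted effect of over 20% in size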)
Method in brief: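 Same-well counter-screen: following the MMP dye addition, CellTiter-Glo was added to 1 hr compound-treated HepG2 cells and luminescence read after 30 min at room temperature.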

[6] = qHTS assay for small molecule disruptors of the mitochondrial membrane potential (AID 720635)
Method in brief: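 HepG2 cells (2,000/well) attached overnight at 37C, then took compound for 1 hr at 37C, 5% CO2. Mito-MPS dye was added for 30 min; fluorescence was read at 490/535 nm (monomers) and 540/590 nm (aggregates).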

[7] = qHTS assay to test for compound auto fluorescence at 590 nm (red) in HepG2 cells (AID 720674)
Method in brief: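 Intrinsic compound fluorescence in the red window (Ex/Em 540/590 nm) is measured in attached HepG2 cells exposed for 1 hr, DMSO vehicle as baseline, benchmarked to Rose Bengal sodium.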

[8] = qHTS assay to test for compound auto fluorescence at 535 nm (green) in HepG2 cells (AID 720675)
[9] = qHTS assay to test for compound auto fluorescence at 460 nm (blue) in HEK293 cells (AID 720678)
Method in brief: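 Blue read-out at excitation 405 nm and emission 460 nm follows overnight compound exposure of HEK293 cells at 37C in 5% CO2. Activity is given as auto fluorescence equivalency to triamterene.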

[10] = qHTS assay to test for compound auto fluorescence at 590 nm (red) in HEK293 cells (AID 720679)
Method in brief: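 Red channel, Ex/Em 540/590nm; signal expressed as equivalency to Rose Bengal sodium. HEK293, 2,000 cells/well, 10% dialyzed FBS; 23 nL compound pinned after 4-5 hr attachment; overnight 37C/5% CO2 before reading.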

[11] = qHTS assay to test for compound auto fluorescence at 535 nm (green) in HEK293 cells (AID 720680)
[12] = qHTS assay to test for compound auto fluorescence at 460 nm (blue) in HEK293 cell free culture (AID 720681)
Method in brief: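 Test compounds were pinned into cell-free culture medium (DMEM with 10% FBS) and fluorescence was read directly at Ex/Em 405/460 nm. Signals were expressed as fluorescence equivalents of triamterene, with DMSO vehicle as control.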

[13] = qHTS assay to test for compound auto fluorescence at 535 nm (green) in HEK293 cell free culture (AID 720682)
Method in brief: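 Steps: dispense DMEM/10% FBS into empty wells; pin in compound or DMSO; measure fluorescence at 485/535 nm. Values are fluorescein equivalents.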

[14] = qHTS assay to test for compound auto fluorescence at 590 nm (red) in HEK293 cell free culture (AID 720683)
Method in brief: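 Tox21 10K library compounds were pinned into cell-free DMEM with 10% FBS and fluorescence was read at excitation 540 nm. Activity is expressed as Rose Bengal sodium equivalency.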

[15] = qHTS assay to test for compound auto fluorescence at 590 nm (red) in HepG2 cell free culture (AID 720684)
Method in brief: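 Ex 540 / Em 590 nm read of compound in cell-free MEM (10% FBS). Rose Bengal sodium reference.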

[16] = qHTS assay to test for compound auto fluorescence at 460 nm (blue) in HepG2 cell free culture (AID 720685)
Method in brief: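 Cell-free plates of MEM plus 10% FBS received 23 nL compound or DMSO vehicle; blue-channel (405/460 nm) intensity scored against triamterene as reference fluorophore.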

[17] = qHTS assay to test for compound auto fluorescence at 535 nm (green) in HepG2 cell free culture (AID 720686)
[18] = qHTS assay to test for compound auto fluorescence at 460 nm (blue) in HepG2 cells (AID 720687)
Method in brief: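 Cells (2,000/well in MEM with 10% FBS) attached overnight at 37 C, then were exposed to compound or DMSO for 1 hr at 37 C, 5% CO2. Fluorescence read at Ex/Em 405/460 nm, expressed as triamterene-equivalent signal.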

[19] = target: Glucocorticoid receptor (Homo sapiens) (UniProt P04150); experiment: qHTS assay to identify small molecule agonists of the glucocorticoid receptor (GR) signaling pathway (AID 720691; active = well fitted activation curve with a large enough effect in the signal ratio in the repeat runs, not every such curve was filed as active; the % refers to the signal ratio); details: GR-bla HeLa, beta-lactamase reporter ratio, 18 h; activation: at 62.4 µM (top of the series)
Glucocorticoid receptor (Homo sapiens), sequence (P04150 whole entry, looked up): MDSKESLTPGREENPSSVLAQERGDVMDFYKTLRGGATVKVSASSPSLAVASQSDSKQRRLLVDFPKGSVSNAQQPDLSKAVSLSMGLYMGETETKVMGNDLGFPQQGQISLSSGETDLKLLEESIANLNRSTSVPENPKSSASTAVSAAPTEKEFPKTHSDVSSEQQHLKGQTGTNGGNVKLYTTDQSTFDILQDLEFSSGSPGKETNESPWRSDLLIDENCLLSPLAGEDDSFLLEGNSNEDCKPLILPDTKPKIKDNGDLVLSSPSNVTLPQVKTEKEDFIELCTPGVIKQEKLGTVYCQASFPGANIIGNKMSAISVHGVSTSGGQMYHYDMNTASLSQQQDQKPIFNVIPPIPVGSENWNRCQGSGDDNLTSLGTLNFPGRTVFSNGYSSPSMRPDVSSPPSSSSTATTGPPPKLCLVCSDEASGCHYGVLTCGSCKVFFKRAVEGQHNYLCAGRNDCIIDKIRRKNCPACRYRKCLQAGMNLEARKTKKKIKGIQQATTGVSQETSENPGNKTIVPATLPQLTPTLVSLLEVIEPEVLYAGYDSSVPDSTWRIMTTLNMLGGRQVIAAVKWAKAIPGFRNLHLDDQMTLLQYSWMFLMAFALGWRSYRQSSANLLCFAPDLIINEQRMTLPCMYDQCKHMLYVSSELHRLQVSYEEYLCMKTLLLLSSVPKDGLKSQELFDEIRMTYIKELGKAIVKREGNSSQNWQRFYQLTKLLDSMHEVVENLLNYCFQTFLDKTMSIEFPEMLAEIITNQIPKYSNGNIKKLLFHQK
Method in brief: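 A HeLa cervical cancer line expressing GR and a glucocorticoid response element-driven beta-lactamase gene is treated with compounds for 18 h; LiveBLAzer B/G FRET substrate is then applied and fluorescence read.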

[20] = target: Glucocorticoid receptor (Homo sapiens) (UniProt P04150); experiment: qHTS assay to identify small molecule antagonists of the glucocorticoid receptor (GR) signaling pathway (AID 720692; active = well fitted inhibition curve with a large enough effect in the signal ratio in the repeat runs, not every such curve was filed as active; the % refers to the signal ratio)
Method in brief: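 GRE-bla HeLa line, dex-stimulated (5 nM final). Compound exposure 18 h, 37 C. Beta-lactamase FRET read after 2 h RT substrate.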

Measured: Potency

CC(C)(CO)[C@@H](O)C(=O)NCCC(=O)NCCSSCCNC(=O)CCNC(=O)[C@H](O)C(C)(C)CO
inactive: all assays above

CCCCCCCCCCCCCCCCCC(=O)OCCO
inactive: all assays above

O=P(O)(O)C(Sc1ccc(Cl)cc1)P(=O)(O)O
inactive: all assays above

COCC1=C(C(=O)OC(C)OC(=O)OC(C)C)N2C(=O)[C@@H](NC(=O)/C(=N\OC)c3csc(N)n3)[C@H]2SC1 (stereo partly drawn)
not listed: [19] | [20]
inactive: all other assays above

CO[C@H]1[C@@H](O)[C@H](N)[C@@H](O[C@H]2O[C@H]([C@H](C)N)CC[C@H]2N)[C@H](O)[C@@H]1N(C)C(=O)CN
inactive: all assays above

C=C[C@]1(C)C[C@@H](OC(=O)CO)[C@]2(C)[C@H](C)CC[C@]3(CCC(=O)[C@H]32)[C@@H](C)[C@@H]1O
inactive: all assays above

C=CCN1CCCC1CNC(=O)c1cc(S(N)(=O)=O)cc(OC)c1OC (stereo not drawn)
not listed: [19]
inactive: all other assays above

CCOC(=O)COc1ccc2c(C)c(CCN(CC)CC)c(=O)oc2c1
inactive: all assays above

O=C(O)c1ccc(OCCn2ccnc2)cc1
inactive: all assays above

OC(CN1CCCCC1)c1cc(-c2ccccc2)on1 (stereo not drawn)
not listed: [20]
inactive: all other assays above

CCCCOC(=O)C(=O)Nc1cccc(-c2nn[nH]n2)c1
not listed: [19] | [20]
inactive: all other assays above

C[N+]1(C)CCN(CC(O)(c2ccccc2)C2CCCCC2)CC1 (stereo not drawn)
not listed: [19]
inactive: all other assays above
